High-throughput results (PubChem BioAssay)
A selection: hits, their analogues and other compounds. The true share with any hit is near 12%.
D1 mod: allosterically modulates the human D1 dopamine receptor. B-score at 10 µM. HEK293 D1, CRE-luciferase, dopamine EC30 potentiation; actives deviate in either direction. 5.9% of 58,000 active;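 active means luminescence count or its row- and column-corrected plate score outside the 99.7% band of the plate's sample wells, on either side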
DAT uptake mod: modulates human dopamine transporter uptake under cocaine | 1.3% of 110,000 active | LLC-PK1 hDAT cells, [14C]-dopamine uptake with cocaine IC80; actives deviate in either direction | Q01959 | B-score at 10 µM | AID 449768;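 active means Z score or B-score, a plate-position-corrected score, falls beyond the plate's 99.7% confidence bounds, in either direction; inactive means both scores lie inside the 99.7% bounds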;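 further: scored against the spread of the other compound wells on the same plate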
Target sequence (Q01959 whole entry, looked up): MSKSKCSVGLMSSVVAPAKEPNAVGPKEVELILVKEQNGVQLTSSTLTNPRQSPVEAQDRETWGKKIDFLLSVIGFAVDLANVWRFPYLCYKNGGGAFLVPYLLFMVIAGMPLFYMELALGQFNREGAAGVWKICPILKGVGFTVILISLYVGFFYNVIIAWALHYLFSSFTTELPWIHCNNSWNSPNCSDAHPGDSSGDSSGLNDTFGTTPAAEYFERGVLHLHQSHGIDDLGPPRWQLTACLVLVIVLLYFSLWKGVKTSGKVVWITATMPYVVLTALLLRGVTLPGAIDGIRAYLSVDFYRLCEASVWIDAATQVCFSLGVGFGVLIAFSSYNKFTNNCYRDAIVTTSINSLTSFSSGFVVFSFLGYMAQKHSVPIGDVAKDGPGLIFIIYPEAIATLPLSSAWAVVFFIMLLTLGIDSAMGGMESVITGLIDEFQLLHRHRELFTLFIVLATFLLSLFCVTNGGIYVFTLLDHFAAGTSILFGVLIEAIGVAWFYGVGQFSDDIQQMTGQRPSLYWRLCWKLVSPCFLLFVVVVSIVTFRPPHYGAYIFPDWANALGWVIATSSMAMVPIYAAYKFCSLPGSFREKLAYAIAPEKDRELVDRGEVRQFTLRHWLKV
Cav32 inh: inhibitors of human Cav3.2 T-type calcium channel; Cav3.2-expressing cells, Fluo-4 calcium fluorescence FDSS; hits give low values; B-score at 10 µM; 4% of 100,000 active;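 active means single-dose well whose peak fluorescence ratio is a statistical outlier from its plate by either plate-standardised score or position-corrected B-score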
PostGolgi ctrl: yeast control strain growth, post-Golgi counter-screen | 5% of 98,000 active | AID 738 | inhibition, % at 10 µM | efflux-deficient yeast background strain, growth absorbance A615, 16 h
PostGolgi yeast: growth inhibition of a yeast mutant, post-Golgi transport screen; post-Golgi transport phenotypic cell assay; inhibition, % at 10 µM; 0.9% of 98,000 active; AID 739;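 further: yeast cells grown in 1536-well plates; yeast grown about 18 h at 30C before absorbance read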
PLAP act: human PLAP activation | P05187 | purified PLAP enzyme, luminescent substrate read-out; hits give high values | activation fold at 20 µM | 1.2% of 96,000 active | AID 696; in the data active means activation fold above about 2
The depositor's hits bear a star; x = not tested or not shown. Unless noted, no stated cut-off is given here; in the data, active means inhibition above about 30%; inactive means the rest.

SMILES	D1 mod	DAT uptake mod	Cav32 inh	PostGolgi ctrl	PostGolgi yeast	PLAP act
CCn1c(Cc2ccccc2)nnc1SCC(=O)Nc1ccccc1N1CCOCC1	x	0.2	-0.032	x	x	x
O=C(Nc1ncc(Cc2cc(Cl)ccc2Cl)s1)c1ccc([N+](=O)[O-])cc1	x	0.5	-2.4	31*	7	0.9
Cc1ccc(S(=O)(=O)CCC(=O)NCc2ccco2)cc1	x	-0.53	-0.31	8	-12	1.2
CS(=O)(=O)N(CC(=O)Nc1ccc(CC#N)cc1)c1ccc(C23CC4CC(CC(C4)C2)C3)cc1	x	-0.26	-3.6	27	10	1.7
O=C(Cc1cccc2ccccc12)N1CCCc2ccccc21	x	0.44	-4.5*	13	1	1.1
Cc1cc2c(s1)CCCCC(=O)N2	-0.17	-0.69	0.23	2	4	1.1
CC(C)(C)c1ccc(C2(C)NC(=O)N(CC(=O)Nc3ccc4c(c3)OCO4)C2=O)cc1 (stereo not drawn)	x	-0.46	-5.6*	10	1	0.8
CCOc1[nH]n(-c2ccc(Cl)cc2)c(=O)c1C=Nc1ccc(Cl)cc1	x	0.74	-0.027	6	-2	1.1
Cc1cc2nc(N)sc2cc1[N+](=O)[O-]	x	-0.49	0.41	9	-10	1
CCOC(=O)C1CCCCN1C(=O)CCc1c(C)nc2cc(-c3ccccc3)nn2c1C (stereo not drawn)	-3.5	x	x	77*	3	1.5
O=C(N1CCOCC1)N(CCN1CCOCC1)Cc1cccc(Cl)c1	-0.56	-0.55	0.68	18	0	1.2
Cc1n[nH]c(C)c1S(=O)(=O)Nc1ccc2c(c1)OCCO2	-4.2*	-0.099	x	4	3	x
COc1cc(NC(=O)NCCN2CCN(c3ccc(Cl)cc3)CC2)ccc1C	-0.24	1.8	1.1	0	15	1.1
COc1ccccc1N1CCN(Cc2nc(N)nc(Nc3ccc(C)c(Cl)c3)n2)CC1	-1.3	1.1	-5.7*	2	-11	1.5
Cc1ccccc1N(CC(=O)N/N=C/c1ccc(Cl)cc1)C(=O)c1ccccc1	x	0.97	-5.2*	32*	8	1.5
Cc1cc(C)c(S(=O)(=O)c2ccccc2)c(OC(=O)c2c(Cl)cc(Cl)cc2Cl)n1	x	-1.9	-6.5*	15	23	1
Cc1ccc(-c2nnc(CSc3nnc(COc4ccccc4)n3-c3ccc(C)cc3)o2)cc1	-0.85	0.83	-5.5*	34*	6	1.8
COc1cccc(C(c2nnnn2CCc2ccccc2)N2CCN(c3ccccc3)CC2)c1OC (stereo not drawn)	0.066	-0.2	-4.2*	21	7	x
O=C(Cc1cccs1)Nc1nc2c(s1)CCCC2	-0.3	0.67	-0.028	-3	35*	0.9
O=C(NC(=S)Nc1cccc(Cl)c1N1CCCCC1)c1cccs1	x	-0.3	-2.4	52*	6	1
O=C(Nc1nc2c(s1)CCCC2)c1cccs1	0.43	-0.38	-0.78	11	-5	1.1
Cc1onc(-c2c(F)cccc2Cl)c1C(=O)NCc1ccccn1	-4.2*	0.0019	0.45	5	-1	1.1
Cc1ccc2nc(/C(C#N)=C\c3ccc([N+](=O)[O-])o3)[nH]c2c1	x	0.0065	-1.1	99*	103*	1
CCCCCCn1c(SCC(=O)c2c(N)n(C)c(=O)n(C)c2=O)nc2ccccc21	x	-0.73	0.088	8	5	0.9
Cc1ccc(C(=O)O)cc1NC(=S)NC(=O)C(c1ccccc1)c1ccccc1	x	1.4	-0.5	4	-1	1.3
SMILES	D1 mod	DAT uptake mod	Cav32 inh	PostGolgi ctrl	PostGolgi yeast	PLAP act
CCCCCCCC(=O)NNC(=O)Cc1ccccc1	x	-1.3	0.012	-4	-2	1.2
CCC(c1nnnn1Cc1cccs1)N1CCN(c2nc3ccccc3s2)CC1 (stereo not drawn)	-0.47	0.16	-3.3	32*	10	1.2
CCOc1ccc(NC(=O)c2ccccc2OCC(=O)c2ccc(C)cc2)cc1	x	-0.27	-0.45	15	0	1
CC1CCCN(C(=O)c2ccc3c(=O)n(Cc4ccc5c(c4)OCO5)c(=S)[nH]c3c2)C1 (stereo not drawn)	x	0.11	-5.3*	47*	-1	1.4
O=S(NCc1ccco1)C12CC3CC(CC(C3)C1)C2 (stereo not drawn)	-0.54	-1.8	-0.078	12	-3	x
Cc1oc(-c2ccc(Cl)cc2)nc1CN1CCCC(C(=O)N2CCN(C(=O)c3ccco3)CC2)C1 (stereo not drawn)	-3.3*	0.03	0.82	7	-1	1.5
CC(NC(=O)COc1cc(=O)n(C)c2ccccc12)c1ccc2c(c1)OCCO2 (stereo not drawn)	0.18	1.7*	0.037	-1	8	1.1
CCOC(=O)C1CCN(Cc2cnc(Oc3ccc(Cl)cc3C)s2)CC1	x	1.2	x	17	49*	1.3
C=CCN(C/C(=N\O)c1sc(C(=O)OCC)nc1C)c1cccc(Br)c1	x	-1	-3.2	x	x	x
CC(NC(=O)Cc1ccccc1)c1nc2ccccc2[nH]1 (stereo not drawn)	-0.34	0.58	-0.074	33*	-3	1.2
CN(C)c1ccc(/C=C/c2cc[n+](C)cc2)cc1	x	-3.7*	-1.4	2	-6	0.5
COc1ccc(CNCCC(c2ccc(OC(C)C)cc2)C(C)C)cc1OC (stereo not drawn)	x	1.4	-3.7*	-1	-1	1.4
CCCCCc1nc2c(C#N)c(-c3ccc(Cl)cc3)ccn2n1	x	0.43	-1.2	34*	-2	0.9
O=C(COc1cccc2ccccc12)NNC(=O)c1cccs1	x	x	x	13	2	1.2
O=C(Nc1cnc2ccccc2c1)C1COc2ccccc2O1 (stereo not drawn)	-0.12	-0.28	-12*	9	20	0.8
Cc1ccc(N(CC(=O)N2CCN(C3CCCCC3)CC2)S(=O)(=O)c2cccnc2)cc1	-1.5	-0.54	1.2	-8	-11	1.5
CN(C(=O)Cn1c(=O)n(CCCCC(=O)NC2CCCC2)c(=O)c2ccccc21)C1CCCCC1	0.0074	x	x	x	x	x
O=C(CSc1nc(O)c(C2CCCCC2)c(=O)[nH]1)Nc1ccc(Cl)cc1	-0.75	0.38	-7.8*	7	0	1.1
CC(C)c1ccc(NC(=O)COc2nnc(-c3cccs3)c(-c3cccs3)n2)cc1	x	-0.36	-5.1*	9	-5	1.1
CCCCCCc1nc2ccccc2c(=O)n1NC(=O)c1c(O)c2c(n(CC(C)C)c1=O)CCCC2	x	0.065	-2.7	12	9	1
COc1ccc(N2CCN(C(=O)COc3ccc4ccccc4c3)CC2)cc1	0.79	0.13	-0.14	4	-2	0.9
N#Cc1ccccc1OCC(=O)Nc1c(C(=O)C2CC2)oc2ccccc12	1.5	-0.68	0.47	5	-2	0.9
O=C(O)CN1C(=O)SC(Nc2ccccc2)C1=O (stereo not drawn)	x	-0.72	-0.13	x	x	x
O=C(CSc1ncnc2c1oc1ccccc12)NCc1ccc(F)cc1	0.33	0.55	-1.1	13	-15	0.9
